Reference: PubChem BioAssay (Tox21)
Inconclusive results are not listed. Unmarked numbers belong to inactive results. Calls of active or inactive are those of the source. Calls come from the whole dose curve; as a rule, active = well fitted cell-killing curve with a large enough effect in the repeat runs; inconclusive = weak or mixed curves, or effect the other way; inactive = no such curve, though single readings can be large or run the other way.

assay: qHTS assay for small molecule activators of the heat shock response signaling pathway - cell viability counter screen (AID 743209); details: HSE-bla HeLa viability, CellTiter-Glo luminescence, 5 h; series mostly up to 62.6 µM; activity change, negative = cytotoxicity: at the top concentration; note: nearly all actives have a fitted effect of over 50% in size
Description: U.S. Tox21 Program National Center for Advancing Translational Sciences [NCATS] NIH Chemical Genomics Center [NCGC] U.S. Environmental Protection Agency [EPA] National Institutes of Environmental Health Sciences [NIEHS] National Toxicology Program [NTP] U.S. Food and Drug Administration [FDA] Tox21 Assay Overview: Various chemicals, environmental and physiological stress conditions may lead to the activation of heat shock response/ unfolded protein response (HSR/UPR). There are three heat shock transcription factors (HSFs) (HSF-1, -2, and -4) mediating transcriptional regulation of the human HSR. To identify the compounds that activate HSR signaling, HSE-bla HeLa cell line (Invitrogen, Carlsbad, CA, USA) containing a beta-lactamase reporter gene under the control of the heat shock response elements was used to screen Tox21 10K compound library. The cytotoxicity of the Tox21 compound library against the HSE-bla HeLa cell line was tested in parallel by measuring the cell viability using CellTiter-Glo assay (Promega, Madison, WI) in the same wells.
Tox21 Assay Protocol Summary: The CellSensor HSE-bla HeLa cells (Invitrogen, Carlsbad, CA, USA) were dispensed at 1500 cells/6uL/well into 1536-well black wall/clear bottom plates using a Multidrop combi (Thermo Fisher Scientific, Waltham, MA) dispenser. After the assay plates were incubated at 37 C and 5% CO2 overnight, 23 nL of compounds dissolved in DMSO, positive controls or DMSO only was transferred to the assay plate by a Pintool station (Kalypsys, San Diego, CA). The plates were incubated at 37 C for 5 h. After 1 uL of LiveBLAzerTM B/G FRET substrate was added using a Flying Reagent Dispenser (FRD, Beckman Coulter, Indianapolis, IN, USA), the plates were incubated at room temperature for 2.5 h, and fluorescence intensity was measured by an Envision plate reader (PerkinElmer, Shelton, CT). For cell viability readout that measures cytotoxicity, 3 ul/well of CellTiter-Glo reagent was added into the assay plates using a FRD. After 30 min incubation at room temperature, the luminescence intensity in the plates was measured using a ViewLux (PerkinElmer) plate reader.
% is set by controls: 0 for no effect and ±100 for the full control effect; potency is the fitted concentration of half-maximal effect.

| SMILES | activity change, negative = cytotoxicity | Potency |
| --- | --- | --- |
| O=C(O)c1cn(C2CC2)c2cc(Cl)c(F)cc2c1=O | 3.84% | – |
| CCOc1cc(OCC)c(C(=O)CCC(=O)O)cc1OCC | 9.36% | – |
| O=CNc1ccccc1 | -5.81% [at 81.1 µM] | – |
| CC(=O)CC(=O)c1ccccc1 | -1.02% [at 81.1 µM] | – |
| Nc1ccc(C(=O)Nc2ccccc2N)cc1 | -5.68% | – |
| NC1CCN(c2nc3c(cc2F)c(=O)c(C(=O)O)cn3-c2ccc(F)cc2F)C1 (stereo not given) | 0.387% | – |
| Nc1nc(N)c(-c2ccccc2)s1 | 3.73% | – |
| c1ccc(CNCc2ccccc2)cc1 | -1.92% | – |
| CCCCCOC(=O)c1ccc(O)cc1 | -14% [at 81.1 µM] | – |
| CN(C(=O)CCCOc1ccc2[nH]c(=O)ccc2c1)C1CCCCC1 | 3.06% | – |
| CCc1nn(C2CCCCC2)c2cc(C3(C#N)CCC(C(=O)O)CC3)ccc12 (stereo not given) | -6.39% | – |
| CCOC(=O)C1=C(C)NC(C)=C(C(=O)OC)C1c1cccc([N+](=O)[O-])c1 (stereo not given) | 5.5% | – |
| CC(=O)/C=C/C1C(C)=CCCC1(C)C (stereo not given) | 7.73% | – |
| CC(C)(C)c1ccc(S)cc1 | -8.96% | – |
| CCCCCCCC/C=C\CCCCCCCC(N)=O | -5.08% | – |
| CC(=O)O[C@@H]1C(=O)O[C@@H]2[C@H]1OC(=O)[C@@H]2OC(C)=O | 0.248% | – |
| Cc1cccc(OCCOc2cccc(C)c2)c1 | 6.67% [at 81.1 µM] | – |
| CC(C)(C)c1cc(CO)cc(C(C)(C)C)c1O | -1.29% [at 81.1 µM] | – |
| CCCCc1cc2ccccc2c(OCCN(C)C)n1 | 9.49% | – |
| CCCc1ccccc1 | -4.47% | – |

| SMILES | activity change, negative = cytotoxicity | Potency |
| --- | --- | --- |
| O=C1c2cccc(O)c2C(=O)c2c(O)cc(CO)cc21 | -1.14% | – |
| COC(Cc1ccccc1)OC | 12.8% | – |
| CN1CCN(C2=Nc3cc(Cl)ccc3Nc3ccccc32)CC1 | 6.93% | – |
| CC(C)=CCCC(C)CC=O (stereo not given) | -6.75% | – |
| N#Cc1c(F)cccc1F | -3.42% | – |
| CC(C(=O)O)c1ccc(C(=O)c2ccccc2)s1 (stereo not given) | 1.98% | – |
| CC(O)C1CCCCC1 (stereo not given) | -6.44% | – |
| Oc1ccc(O)c2c(O)cccc12 | -3% | – |
| O=C1CCCCCO1 | -4.53% [at 81.1 µM] | – |
| O=C(Cl)c1c(Cl)cccc1Cl | -9.33% [at 81.1 µM] | – |
| CCCCOCCOCCOCCOCCO | 2.23% | – |
| O=C(NN1CCCC1)NS(=O)(=O)c1ccc(Cl)cc1 | -8.93% | – |
| OC(CCN1CCCCC1)(c1ccccc1)C1CCCCC1 (stereo not given) | -5.62% | – |
| FC(F)(F)C(F)(F)C(F)(F)C(F)(F)C(F)(F)C(F)(F)CCI | -1.01% | – |
| CN(c1nccc(=O)[nH]1)C1CCN(c2nc3ccccc3n2Cc2ccc(F)cc2)CC1 | -30% | – |
| Nc1cnn([C@@H]2O[C@H](CO)[C@@H](O)[C@H]2O)c(=O)n1 | 3.44% | – |
| O=C1[C@H](CC[C@H](O)c2ccc(F)cc2)[C@@H](c2ccc(O)cc2)N1c1ccc(F)cc1 | -3.42% | – |
| NCCCOCCOCCOCCCN | 0.912% | – |
| COCCCCCCCCOCCC[Si](C)(O[Si](C)(C)C)O[Si](C)(C)C | – | 38.9 µM (active) |
| CC(C(=O)O)c1ccc(-c2ccccc2)c(F)c1 (stereo not given) | 0.679% | – |
